The list is not random: actives were taken first. Their share in the collection is about 7%.
ADAM17 inh = inhibitors of human ADAM17 | recombinant ADAM17, EDANS/DABCYL FRET peptide cleavage | inhibition, % at 6.95 µM | hit rate 0.83% among 370,000 | AID 720648;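 active = inhibition above the mean of compounds lying between control limits plus 3 SD, set per campaign, cut at about 8.5% in these data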;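 also: 0% = DMSO-only wells as the low control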
KLK7 zymogen act = activates the human kallikrein-7 zymogen. P49862. purified proKLK7, EDANS-DABCYL substrate fluorescence; 100% is mature enzyme control, 0% vehicle. activation, % at 7 µM. hit rate 0.9% among 370,000. AID 652039;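 active = activation above the mean of all tested compounds plus 3 SD, computed per campaign excluding outliers beyond control limits, cut at about 13% in these data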
Target sequence (P49862 whole entry, looked up): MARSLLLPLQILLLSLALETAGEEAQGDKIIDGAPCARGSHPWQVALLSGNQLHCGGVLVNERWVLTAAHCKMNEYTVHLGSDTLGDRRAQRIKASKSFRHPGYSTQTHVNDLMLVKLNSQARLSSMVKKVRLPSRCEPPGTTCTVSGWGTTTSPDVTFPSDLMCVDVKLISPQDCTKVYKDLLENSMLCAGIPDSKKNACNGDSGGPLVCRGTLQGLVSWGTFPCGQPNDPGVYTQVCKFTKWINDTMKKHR
rCAG RNA binder = binds r(CAG) RNA repeats; r(CAG) RNA repeat, TO-PRO-1 dye displacement fluorescence; inhibition, % at 3 µM; hit rate 1.3% among 370,000;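 active = inhibition above the plate cutoff, the mean of all test compounds on that plate plus 3 SD, cut at about 35% in these data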;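 also: 0% = DMSO alone and 100% = 100 µM mitoxantrone as full dye displacement; higher means more dye released from RNA so lower well fluorescence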
NR3A LBD binder = NR3A (human) ligand-binding domain modulation | Tm shift relative to glycine control, % at 25 µM | NR3A LBD differential scanning fluorimetry, Tm shift; 0% = protein alone, 100% = glycine-bound protein | hit rate 2.5% among 340,000;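 active = melting temperature shift of at least 10% of the positive control shift, at one fixed dose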
AHR activator = activators of human aryl hydrocarbon receptor. P35869. AHR-responsive luciferase reporter cells, luminescence. activation, % at 5 µM. hit rate 2.5% among 320,000; in the data active = activation above about 47%;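 also: 0% = vehicle wells and 100% = reference agonist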
ADAM10 inh = inhibits human ADAM10. O14672. AID 720582. inhibition, % at 7 µM. hit rate 0.62% among 370,000. recombinant ADAM10, EDANS/DABCYL FRET peptide cleavage, 3 h;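 active = inhibition above a per-campaign cutoff equal to the mean of compounds falling between control-based bounds plus 3 SD, cut at about 20% in these data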;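 also: 0% = DMSO wells while the 100% control is not disclosed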
rCAG bind conf = r(CAG) RNA repeat binding, confirmation. shares compounds with rCAG RNA binder. TO-PRO-1 dye displacement fluorescence. inhibition, % at 3 µM. hit rate 70% among 4,300;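 active = inhibition above a per-plate cutoff, the mean inhibition of sample wells plus 3 SD, cut at about 35% in these data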;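 also: loss of TO-PRO-1 fluorescence as compound displaces dye from 1x1 AA loop RNA; 0% = DMSO only wells and 100% = 100 µM mitoxantrone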
dCAG dye counter = counter-screen for rCAG RNA binders: DNA CAG dye complex inhibitors. shares compounds with rCAG RNA binder. d(CAG) DNA oligo TO-PRO-1 dye displacement, fluorescence. inhibition, % at 3 µM. hit rate 94% among 4,300. AID 652068;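 active = inhibition above its plate's cutoff, the mean test-well inhibition plus 3 SD, cut at about 4.8% in these data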;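 also: 0% = DNA dye mix with DMSO and 100% = 100 µM mitoxantrone; hits displace the dye from DNA and so lower well fluorescence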
Active calls of the source: *; nt = not tested or not shown.

SMILES	ADAM17 inh	KLK7 zymogen act	rCAG RNA binder	NR3A LBD binder	AHR activator	ADAM10 inh	rCAG bind conf	dCAG dye counter
COc1ccc(CCNC(=O)c2ccccc2NS(=O)(=O)c2c(F)cccc2F)cc1	-2.6	-0.1	47.9*	-9.6	-1.9	-5.2	33.1	9.9*
Cc1ccccc1CN1[C@@H](C)[C@H](c2ccccc2)Oc2cccc(NCCc3ccccc3)c2S1(=O)=O	-2.4	-0.1	4.4	nt	nt	-4.1	nt	nt
CC[C@]12c3[nH]c4ccc(OC)cc4c3CCN1C(=O)C(CC(=O)NCc1cccc(C(F)(F)F)c1)C[C@@H]2C(=O)N1CCN(C(=O)c2ccco2)CC1 (stereo not given in full)	5.9	-0.6	2.8	-1.4	nt	15.4	nt	nt
CC(C)Oc1ccc(C(=O)N/N=C/c2ccc(-c3ccc(S(=O)(=O)Nc4ncccn4)cc3)o2)cc1	-108.5	1.3	53.7*	-9.2	0.1	-316.3	64.7*	21.7*
CS(=O)(=O)N(Cc1ccccc1)c1ccc(C(=O)Nc2ccccc2C(=O)O)cc1	-0.5	-0.2	65.0*	-5.2	-0.1	-0.5	57.1*	13.3*
C[C@@H]1CN(c2ccc(N3CCNC[C@@H]3C)cc2C#N)CCN1Cc1ccccc1	-17.6	4.1	7.8	nt	nt	-51.1	nt	nt
CCN(CC)c1ccc(C(=O)OCc2cc(=O)oc3cc(O)ccc23)cc1	-54.0	-55.3	35.6*	4.5	2.9	-140.5	42.5*	19.5*
COc1ccc(Cl)cc1NC(=O)[C@@]1(CC(=O)O)CC(/C=C/c2ccccc2)=NO1	3.0	0.1	38.1*	0.0	3.3	9.2	35.8*	8.2*
NC(=O)c1c(NC(=O)c2ccc([N+](=O)[O-])o2)sc2c1CCCC2	1.2	0.5	0.7	-2.0	14.6	0.6	nt	nt
COc1ccccc1CNC(=O)NNC(=O)CCn1nc(C)c([N+](=O)[O-])c1C	-1.1	-0.6	0.7	nt	nt	0.7	nt	nt
O=C(Nc1scc(-c2ccc(Br)cc2)c1C(=O)O)c1ccccc1F	0.2	0.0	25.2	-5.0	-5.8	-2.3	nt	nt
CC(C)[C@H](NC(=O)c1ccc(Cl)c(Cl)c1)C(=O)N1CCC[C@H]1C(=O)NCCc1ccccc1Cl	2.1	0.8	1.5	nt	nt	7.4	nt	nt
CCC(C(=O)Nc1ccccc1N1CCCC1)c1cccc(Cl)c1 (stereo not given)	2.3	0.4	0.1	nt	nt	5.0	nt	nt
Cc1cc(=O)n2nc(N3CCC(C(=O)NC(C)c4ccccc4)CC3)sc2n1 (stereo not given)	1.2	0.1	1.7	1.9	0.0	-2.8	nt	nt
COc1ccc(C(=O)COC(=O)c2cc(S(=O)(=O)N3CCCCC3)ccc2N2CCOCC2)c(OC)c1	-1.4	-0.1	4.6	2.2	1.8	-1.6	nt	nt
N#Cc1c(-c2cccs2)nc(SCC(=O)c2cccs2)[nH]c1=O	5.6	-0.2	79.4*	-14.5	4.8	2.4	64.7*	29.1*
CCOc1ccc(S(=O)(=O)N(C(=O)c2ccco2)c2cc3sc(=O)oc3c3ccccc23)cc1	2.8	0.1	78.0*	0.6	31.8	2.0	47.9*	25.8*
Clc1cccc(NCc2nnc(SCc3ccccc3)o2)c1	2.9	-0.1	-1.8	-16.2	5.0	12.1	nt	nt
CC(C)c1ccc(NC(=O)CSc2nc3ccsc3c(=O)n2CCC(=O)O)cc1	1.4	0.1	35.9*	0.3	1.9	-3.6	32.2	7.8*
Cc1ccc(C)c(Sc2ccc(S(=O)(=O)Nc3ccc(C(=O)O)cc3)cc2)c1	1.6	-0.1	37.6*	-18.2	-0.8	6.8	41.5*	11.1*
Cc1ccc(NC(CC(=O)c2ccccc2)c2ccc(F)cc2)cc1 (stereo not given)	-2.3	0.1	-0.9	-3.4	1.1	1.9	nt	nt
COc1cc(Br)c(/C=C/c2ccc3cccc(O)c3n2)cc1OC	0.6	0.9	13.9	2.7	10.5	-1.3	nt	nt
COC(=O)c1cc(NC(=O)c2cccc(F)c2)cc(C(=O)OC)c1	-6.4	0.2	-5.3	-0.2	0.5	-0.6	nt	nt
C[C@H]1[C@H](NC(=O)c2cccc(Cl)c2)CC[C@@]23CCCN2C(=O)CCC[C@@H]13	-3.6	nt	nt	nt	nt	-8.0	nt	nt
O=C(O)CCN1C(=O)/C(=C\c2cccc(OCC(=O)Nc3ccc(Cl)cc3)c2)SC1=S	1.0	0.0	70.8*	-7.4	3.3	4.3	81.9*	43.0*
SMILES	ADAM17 inh	KLK7 zymogen act	rCAG RNA binder	NR3A LBD binder	AHR activator	ADAM10 inh	rCAG bind conf	dCAG dye counter
Cc1ccccc1NC(=O)CN1C(=O)N/C(=C\c2ccccc2OCc2ccc(C(=O)O)cc2)C1=O	-14.7	2.5	42.7*	2.4	0.9	-1.9	29.1	7.8*
COC(=O)c1cc(OC)c(OC)c(OC)c1[N+](=O)[O-]	-0.1	0.5	-0.3	-0.1	-2.8	2.7	nt	nt
Cc1nc(-c2ccc(S(=O)(=O)Nc3ccc(Br)cc3Cl)s2)cs1	3.0	-0.5	74.2*	9.3	4.7	-1.4	65.5*	26.6*
Cc1cccc(-c2nc3ccccc3c(=O)n2NC(=O)c2cccs2)c1	-3.5	-0.1	-3.7	-2.9	9.2	-5.3	nt	nt
Cc1sc2ncn(CC(=O)N3CCOCC3)c(=O)c2c1-c1ccccc1	-3.3	0.1	-1.5	-1.5	2.0	-4.7	nt	nt
O=C(O)c1cccc(Nc2nc(-c3ccccc3)nc3ccccc23)c1	1.7	-0.1	49.5*	-9.7	2.0	2.3	34.3	7.6*
Cc1nc(SC(C)C(=O)Nc2cccc(C(F)(F)F)c2)c2c(C)c(C(=O)O)sc2n1 (stereo not given)	0.2	0.3	36.9*	-3.3	1.5	5.0	60.1*	21.5*
COc1ccc(NC(=O)C(c2cc3ccccc3o2)n2c(=O)c(-c3cc4ccccc4[nH]3)nc3ccccc32)cc1 (stereo not given)	-66.2	-19.3	25.3	nt	nt	-225.5	nt	nt
COc1ccccc1NS(=O)(=O)c1cccc(-n2c(O)c(C=Nc3ccccc3C(=O)O)c3ccccc3c2=O)c1	-39.6	1.5	91.0*	1.6	-2.5	-114.1	90.7*	72.5*
COc1ccc(C(=O)NCc2nnc(SCC(=O)N3CCCC3)o2)cc1OC	-7.5	0.1	-5.8	-4.7	-0.6	-7.3	nt	nt
CCOC(=O)CCCCCC(=O)Nc1ccc2c(c1)C(=O)N([C@H](C)CO)C[C@@H](C)[C@@H](CN(C)S(=O)(=O)c1ccc(C)cc1)OCCCC[C@H](C)O2	1.9	0.1	10.0	nt	nt	9.0	nt	nt
Nc1[nH]n2c(=O)cc(-c3ccccc3)nc2c1N=Nc1ccc(S(N)(=O)=O)cc1	-5.0	0.1	44.4*	25.5*	0.2	-2.2	21.8	5.5*
COc1ccc(/C=N/NC(=O)c2[nH]c3ccc(Br)cc3c2-c2ccccc2)c(C(=O)O)c1OC	-6.3	-0.1	62.4*	-2.2	0.7	-10.1	77.2*	42.9*
C[C@@H]1CN([C@@H](C)CO)C(=O)CCCn2cc(nn2)CO[C@H]1CN(C)C(=O)Nc1ccc(C(F)(F)F)cc1	-4.0	0.0	-1.0	nt	nt	-11.3	nt	nt
O=S(=O)(Nc1ncccn1)c1ccc(NC(=S)N2CCN(Cc3ccc(F)cc3Cl)CC2)cc1	1.4	0.2	38.6*	1.6	1.0	3.2	37.8*	11.1*

Assay outcomes (PubChem BioAssay)
